# Compounds with a hit are over-represented: about 2.3% of the library has one in this group of screens.
# Mcl1 Bid PPI = disrupts binding of human Mcl-1 to Bid peptide; Q07820; TR-FRET Mcl-1/Bid-Dy647 peptide binding, 1536-well; inhibition, % at 21.7 µM; AID 1021; actives 0.97% (n = 220,000);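 active means compounds that cut the binding signal by more than half at the single screening dose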;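 further: His-tagged Mcl-1 with europium anti-His antibody binding Bid BH3 peptide; 0% = Mcl-1 plus peptide wells and 100% = peptide-only wells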
# Mcl-1 Bim block = inhibitors of Bim-Mcl-1 interaction, human. actives 0.1% (n = 190,000). Bead-based flow cytometry, Bim peptide-Mcl-1 binding. inhibition, % at 10 µM; in the data active means inhibition above about 40%;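 further: 0% = no compound tracer wells and 100% = peptide blocker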
# MCL1 BIM primary = disrupts human MCL1 binding to BIM-BH3 peptide; Q07820; GST-MCL1 / FITC-Bim-BH3 fluorescence polarization; inhibition, % at 10.9 µM; actives 0.68% (n = 320,000); AID 2057;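 active means inhibition above the mean inhibition of all tested compounds plus 3 SD, set per campaign, cut at about 40% in these data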;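 further: 0% = DMSO wells and 100% = unlabeled Bim-BH3 peptide control; higher means more loss of mP so more displacement of Bim peptide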
# BCLXL inh = Bcl-xL (human) inhibition; Q07817; GST-Bcl-xL / FITC-Bim BH3 peptide fluorescence polarization; inhibition, % at 10.9 µM; actives 0.7% (n = 320,000);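 active means inhibition above the mean of all tested compounds plus 3 SD, cutoff set per campaign, cut at about 30% in these data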;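 further: 0% = DMSO wells and 100% = unlabeled Bim-BH3 peptide competitor; inhibitors lower millipolarization by displacing the labeled peptide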
# GLD-1 RNA inh = GLD-1-TGE RNA interaction inhibition (C. elegans) | purified GLD-1 + fluorescein TGE RNA, fluorescence polarization | inhibition, % at 5.96 µM | actives 0.44% (n = 320,000) | AID 2280;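 active means percent inhibition above a per-plate cutoff, the plate mean of test compounds plus 3 SD, cut at about 30% in these data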;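 further: 0% = DMSO wells with GLD-1 and probe and 100% = wells lacking GLD-1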
# Target sequence (Q17339 whole entry, looked up): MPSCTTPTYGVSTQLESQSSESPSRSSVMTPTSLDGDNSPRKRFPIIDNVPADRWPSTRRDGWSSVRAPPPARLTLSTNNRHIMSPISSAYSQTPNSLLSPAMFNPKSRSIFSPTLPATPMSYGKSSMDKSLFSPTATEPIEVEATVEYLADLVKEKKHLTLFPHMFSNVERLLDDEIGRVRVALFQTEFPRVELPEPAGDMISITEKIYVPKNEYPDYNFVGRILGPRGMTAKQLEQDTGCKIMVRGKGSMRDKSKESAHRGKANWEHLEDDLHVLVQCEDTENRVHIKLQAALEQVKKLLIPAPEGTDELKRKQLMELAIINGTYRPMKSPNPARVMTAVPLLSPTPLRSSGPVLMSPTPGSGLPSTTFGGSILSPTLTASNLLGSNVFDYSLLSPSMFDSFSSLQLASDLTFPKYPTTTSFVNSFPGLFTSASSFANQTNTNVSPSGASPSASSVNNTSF
# Mcl1 Noxa PPI = Mcl-1/Noxa interaction inhibition; AID 1022; Q07820; actives 1.5% (n = 220,000); inhibition, % at 21.7 µM; TR-FRET Mcl-1/Noxa peptide binding, 2 h;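 active means compounds that cut the protein-peptide binding signal by more than 50% relative to plate controls in a single-dose test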;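 further: His-tagged Mcl-1 with rhodamine Noxa BH3 peptide and terbium anti-His antibody; 0% = Mcl-1 plus Noxa peptide wells and 100% = peptide-only wells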
# Starred values were filed as active, the others as inactive; / = no result shown.
SMILES,Mcl1 Bid PPI,Mcl-1 Bim block,MCL1 BIM primary,BCLXL inh,GLD-1 RNA inh,Mcl1 Noxa PPI
O=C(NC1CCCC1)c1csc2c1CCCC2,100*,3,5,2,9,11
CC(=O)Nc1ccc(N2C(C(C)=O)=NN(c3ccc(Cl)cc3)C2c2sccc2C)cc1 (stereo unspecified),-18,-4,-6,-3,7,5
COc1ccc(Cn2nnnc2C(c2ccccc2OC)N2CCC(C(N)=O)CC2)cc1 (stereo unspecified),-15,0,6,6,2,-13
O=c1cnn(Cc2ccc(Cl)c(Cl)c2)c2ccccc12,/,/,-13,-4,6,/
O=C(NCc1cccnc1)c1cc2nc(-c3ccc4c(c3)OCO4)cc(C(F)(F)F)n2n1,83*,3,3,5,1,47
CN(Cc1ccccc1)C(=O)NC1CCCCC1,-6,/,-1,5,-8,-10
CN(CCc1ccccn1)C(=O)CCC1CCCN(C(=O)NC2CCCCC2)C1 (stereo unspecified),-32,57*,-6,1,-3,-1
C=CCn1c(O)c(C2=c3ccccc3=NC2=O)sc1=Nc1ccc(O)cc1,-15,/,5,10,-1,52*
Cc1ccc(/C=C2/SC(=S)N(c3ccc(S(=O)(=O)Nc4nccs4)cc3)C2=O)cc1,-44,/,-1,-3,2,56*
O=[N+]([O-])c1cc(Cl)cc(/C=N/NC(=S)Nc2ccc(S(=O)(=O)N3CCOCC3)cc2)c1O,67*,/,31,17,-6,85*
COc1ccccc1/C=C/C=C1\Oc2c(ccc(O)c2CN2CCN(CCO)CC2)C1=O,-33,0,0,40*,-24,-14
Cn1c(=O)c2[nH]c(CN(Cc3ccccc3)Cc3ccccc3)nc2n(C)c1=O,-7,2,-2,-4,34*,-18
COc1ccc(-c2csc(NC(=S)NC(=O)c3ccco3)n2)cc1Br,/,/,4,2,-6,/
O=c1cc(/N=C/c2coc3c(ccc4ccccc43)c2=O)[nH]c(=S)[nH]1,-85,-14,22,14,2,74*
COc1ccc(NC(=S)Nc2ccc3nccnc3c2)cc1,-53,-1,7,13,15,52*
CC(C)NS(=O)(=O)c1ccc(CCC(=O)NCc2ccccn2)cc1,/,/,11,9,5,/
COc1ccc(C(=O)/C=C/c2cc(OC)c(O)c(OC)c2)c(F)c1,7,-2,15,10,-18,55*
N#Cc1cccc(C(=O)Nc2ccc(S(=O)(=O)Nc3nccs3)cc2)c1,/,/,/,/,-18,/
CCc1nc2oc3ccccc3c(=O)c2c(=O)n1-c1ccc(C)cc1,-19,/,20,13,-4,54*
Cc1ccc(S(=O)(=O)N2CCOCC2)cc1NC(=O)CNCc1cccnc1,-11,/,-2,4,-1,-15
O=C(OC(C(=O)NCc1ccc2c(c1)OCO2)c1ccccc1F)c1ccco1 (stereo unspecified),-28,-4,5,1,-2,-1
COc1ccc(N2CCN(C(=O)CCCn3c(=O)[nH]c4cc(Cl)ccc4c3=O)CC2)cc1,-21,0,11,9,-3,9
OC(CNC1CCCCC1)COCCOc1ccc(Br)cc1 (stereo unspecified),-8,49*,5,3,-3,21
COC(=O)c1sc(-c2ccc(Cl)cc2)cc1NC(=O)c1ccccc1C(=O)O,4,/,1,3,8,-18
C=C(C)C(=O)Nc1cccc(C2=NOC3(C2)C[C@@H](C(N)=O)N(C(=O)c2ccc(Cl)cc2)C3)c1 (stereo partly specified),-98,/,14,4,1,75*
SMILES,Mcl1 Bid PPI,Mcl-1 Bim block,MCL1 BIM primary,BCLXL inh,GLD-1 RNA inh,Mcl1 Noxa PPI
COc1ccc(NC(=O)CCC(=O)N/N=C/c2cn(C)nc2C)cc1,1,/,-2,1,-2,9
O=C(Nc1ccc2nc(-c3ccc4nc[nH]c4c3)[nH]c2c1)c1cccs1,-6,21,9,8,4,79*
COc1ccccc1C(=O)N1CCC(N2CCN(c3ccccc3)CC2)CC1,56*,/,3,2,0,-68
CCNc1nc(NCC)nc(C(=O)NN)n1,-18,-13,0,0,2,75*
Cc1ccc(C(=O)CSc2nnc(-c3cccs3)n2C)o1,28,-1,-5,-2,7,-1
COc1ccc(C(=O)Nc2ccccc2C(=O)NC(Cc2ccc(O)cc2)C(=O)NNC(=O)c2ccccc2Cl)cc1 (stereo unspecified),-56,-2,2,3,2,-126
FC(F)(F)c1cnc(Nc2ccc(N3CCOCC3)cc2)c(Cl)c1,-24,3,4,12,0,61*
N#C/C(=C\Nc1ccc2cn[nH]c2c1)c1nc(-c2ccc(Cl)cc2)cs1,58*,1,-15,-6,-9,53*
COc1ccc(C2Nc3ccccc3NC3=C2C(=O)CC(C)(C)C3)cc1 (stereo unspecified),/,/,5,5,7,/
N#Cc1c2c(c(=S)n(-c3ccccc3)c1N)CCCC2,-4,0,33,35*,24,44
COc1ccc(C2Nc3ccccc3C(=O)N2NS(=O)(=O)c2ccc(C)cc2)cc1 (stereo unspecified),-24,-1,-2,-3,-11,12
Cc1ccccc1NS(=O)(=O)c1cc(C(=O)N2CCCC2)ccc1Cl,/,/,-4,1,-2,/
CCOc1ccc(C(=O)Nc2ccc(N3CCCC3)cc2)cc1,9,1,0,-3,0,63*
CC(C)OCCCNC(=O)c1ccc(Br)cc1,3,-1,4,2,-1,-7
CCc1ccc(CCC(=O)Nc2sc3c(c2C#N)CCCC3)o1,-58,5,9,2,-1,10
CCCCc1nnc2c(N(C)S(=O)(=O)c3ccccc3)nc3ccccc3n12,55*,/,-1,1,-2,19
CC(Sc1nnc(Cc2cccs2)n1C1CCCCC1)C(N)=O (stereo unspecified),-16,-2,-5,-5,4,-6
O=C(Nc1ccc(N2CCCC2)cc1)c1ccc(Br)o1,-10,3,6,7,-3,94*
COCCn1cnc2c(c1=O)c1nc3ccccc3nc1n2/N=C/c1ccc(OC)c(OC)c1,-8,/,13,8,-3,51*
COCCN1C(=O)/C(=C/c2ccc(Oc3ccc([N+](=O)[O-])cn3)c(OC)c2)SC1=Nc1ccccc1,-15,18,6,5,-1,-17
CC(C)CSC1=NSC2=NC(=O)/C(=C\c3coc4ccccc4c3=O)C(=N)N12,5,/,23,80*,-195,15
CC[C@H](C)/C=C(C)/C=C/C(=O)Cc1cc(O)c(C)c(O)c1C=O,-75,/,22,18,17,18
CN(Cc1ccccc1)Cc1nc2c([nH]1)c(=O)[nH]c(=O)n2C,97*,-4,11,7,4,/
O=C(O)c1cccc(NC(=S)N/N=C/c2ccccc2OCc2cccc(Br)c2)c1,-38,-3,/,/,/,56*

# Screening results from PubChem BioAssay.
